Assay results published in PubChem BioAssay (EPA / NIEHS).
The source made the active and inactive calls. Rule for the calls: active = hit-call score of the fitted dose curve at least 0.9, where 1 is the maximum; inactive = score below 0.9.

Experiments:
Settings in all cases: mRNA level, 48 h; actives raise or lower the signal
BCL2L11 (gene 10018) = assay: LTEA_HepaRG_BCL2L11: Life Technologies and Expression Analysis (LTEA) Assay for Bcl-2 (BCL2L11) gene using HepaRG (AID 2283473)
Method in brief: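 Read-out is BCL2L11 transcript level by qRT-PCR, normalized to three housekeeping genes and fitted bidirectionally against 0.5% DMSO vehicle. HepaRG cells received chemicals for 48 h in serum-free induction medium, 100 uM down in half-log dilutions.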

[1] = read-out: Apolipoprotein A-V (APOA5) gene, APOA5 (gene 116519); assay: LTEA_HepaRG_APOA5: Life Technologies and Expression Analysis (LTEA) Assay for Apolipoprotein A-V (APOA5) gene using HepaRG (AID 2283474)
Method in brief: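 Readout is APOA5 transcript level by qRT-PCR on Fluidigm dynamic arrays, normalized to three housekeeping genes. HepaRG cultures received chemicals for 48 h at up to 100 uM (half-log steps, 0.5% DMSO), with gain or loss scored relative to DMSO.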

[2] = read-out: Apoptosis regulator Bcl-2 (Homo sapiens) (UniProt P10415); assay: LTEA_HepaRG_BCL2: Life Technologies and Expression Analysis (LTEA) Assay for Bcl-2 gene using HepaRG (AID 2283475)
Method in brief: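 Each chemical was tested in duplicate on HepaRG cultures held in serum-free induction medium for 48 h, highest concentration 100 uM with half-log dilutions. Transcript levels came from multiplexed qRT-PCR, normalised to housekeeping genes; activity was scored in either direction relative to DMSO.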

[3] = read-out: Bcl-2 (BID) gene, BID (gene 637); assay: LTEA_HepaRG_BID: Life Technologies and Expression Analysis (LTEA) Assay for Bcl-2 (BID) gene using HepaRG (AID 2283476)
Method in brief: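 Assay used HepaRG hepatic cells treated 48 h in serum-free medium with half-log dilutions from 100 uM. Endpoint: BID mRNA, qRT-PCR, normalized to ACTB/GAPDH/POLR2A.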

Caspase-3 (Homo sapiens) = Caspase-3 (Homo sapiens) (UniProt P42574); assay: LTEA_HepaRG_CASP3: Life Technologies and Expression Analysis (LTEA) Assay for cysteine-aspartic acid protease (CASP3) using HepaRG (AID 2283477)
Method in brief: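 Read-out is CASP3 mRNA level by TaqMan qRT-PCR in human HepaRG cells after 48 h chemical exposure. Eight half-log concentrations topping at 100 uM were tested in 0.5% DMSO; gain or loss was fitted relative to DMSO.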

[4] = read-out: Cytochrome P450 (CYP24A1), CYP24A1 (gene 1591); assay: LTEA_HepaRG_CYP24A1: Life Technologies and Expression Analysis (LTEA) Assay for Cytochrome P450 (CYP24A1) using HepaRG (AID 2283478)
Method in brief: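 HepaRG, 48 h chemical exposure, 8-pt half-log CRC from 100 uM, 0.5% DMSO vehicle, duplicates. Endpoint: CYP24A1 mRNA by Fluidigm TaqMan qRT-PCR, normalized ACTB/GAPDH/POLR2A; gain/loss fit vs DMSO.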

[5] = read-out: cysteine-aspartic acid protease (CASP8), CASP8 (gene 841); assay: LTEA_HepaRG_CASP8: Life Technologies and Expression Analysis (LTEA) Assay for cysteine-aspartic acid protease (CASP8) using HepaRG (AID 2283480)
Method in brief: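 qRT-PCR readout of CASP8 mRNA, normalized to three housekeeping genes, after 48 h chemical exposure of HepaRG cells; 8-point half-log series, top 100 uM, 0.5% DMSO vehicle. Bidirectional curve fitting against DMSO baseline.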

[6] = read-out: Cytochrome P450 (CYP2B6), CYP2B6 (gene 1555); assay: LTEA_HepaRG_CYP2B6: Life Technologies and Expression Analysis (LTEA) Assay for Cytochrome P450 (CYP2B6) using HepaRG (AID 2283481)
Method in brief: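 HepaRG cells plated 48 h, switched to serum-free induction medium, then dosed 48 h (8 points, half-log from 100 uM, 0.5% DMSO). RNA isolated; CYP2B6 expression measured by qRT-PCR; gain or loss fitted relative to DMSO.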

CYP2C8 (gene 1558) = assay: LTEA_HepaRG_CYP2C8: Life Technologies and Expression Analysis (LTEA) Assay for CYP2C8 using HepaRG (AID 2283483)
Method in brief: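 HepaRG (human liver line), 48 h chemical exposure, 8-pt half-log series from 100 uM, 0.5% DMSO vehicle. Readout: CYP2C8 transcript by qRT-PCR, housekeeping-normalized. Bidirectional fit vs DMSO baseline.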

CYP2C9 (gene 1559) = assay: LTEA_HepaRG_CYP2C9: Life Technologies and Expression Analysis (LTEA) Assay for CYP2C9 using HepaRG (AID 2283484)
Method in brief: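 HepaRG, 48 h dosing, 8-pt half-log series, top 100 uM, 0.5% DMSO vehicle. Read-out: CYP2C9 transcript by TaqMan qRT-PCR, housekeeping-normalized (ACTB/GAPDH/POLR2A). Gain or loss fitted vs DMSO baseline.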

CYP2E1 (gene 1571) = assay: LTEA_HepaRG_CYP2E1: Life Technologies and Expression Analysis (LTEA) Assay for CYP2E1 using HepaRG (AID 2283485)
Method in brief: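 Assay uses 48 h exposure of HepaRG hepatic cells, eight concentrations to 100 uM. Expression of CYP2E1 is quantified by TaqMan qRT-PCR with ACTB, GAPDH and POLR2A normalization; curves fitted in both directions relative to vehicle.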

CYP4A11 (gene 1579) = assay: LTEA_HepaRG_CYP4A11: Life Technologies and Expression Analysis (LTEA) Assay for CYP4A11 using HepaRG (AID 2283486)
Method in brief: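 HepaRG, 48 h chem exposure, 8 conc (100 uM top, half-log), 0.5% DMSO vehicle; qRT-PCR readout, housekeeping-gene normalized; bidirectional curve fit vs DMSO baseline.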

[7] = read-out: Cytochrome P450 3A4 (Homo sapiens) (UniProt P08684); assay: LTEA_HepaRG_CYP3A4: Life Technologies and Expression Analysis (LTEA) Assay for CYP3A4 using HepaRG (AID 2283487)
Method in brief: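 Differentiated HepaRG cells in serum-free induction medium exposed in duplicate for 48 h to 8 half-log concentrations up to 100 uM in 0.5% DMSO. CYP3A4 mRNA measured by qRT-PCR normalized to ACTB, GAPDH and POLR2A; bidirectional fit versus DMSO.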

[8] = read-out: DNA damage-inducible transcript 3 (DDIT3), DDIT3 (gene 1649); assay: LTEA_HepaRG_DDIT3: Life Technologies and Expression Analysis (LTEA) Assay for DNA damage-inducible transcript 3 (DDIT3) using HepaRG (AID 2283488)
Method in brief: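 Eight-point concentration-response (100 uM highest, half-log dilutions) in HepaRG, 48 h, duplicate wells. Endpoint: qRT-PCR mRNA, normalized (ACTB, GAPDH, POLR2A), bidirectional fitting with DMSO as baseline.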

[9] = read-out: Pro-epidermal growth factor (Homo sapiens) (UniProt P01133); assay: LTEA_HepaRG_EGF: Life Technologies and Expression Analysis (LTEA) Assay for Epidermal growth factor (EGF) using HepaRG (AID 2283489)
Method in brief: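 HepaRG, 48 h dosing, 100 uM top, half-log x8, 0.5% DMSO. Readout: TaqMan qRT-PCR (Fluidigm array), housekeeping-normalized. Gain or loss of signal fit vs DMSO.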

[10] = read-out: Early growth response protein 1 (EGR1) transcription factor, EGR1 (gene 1958); assay: LTEA_HepaRG_EGR1: Life Technologies and Expression Analysis (LTEA) Assay for Early growth response protein 1 (EGR1) transcription factor using HepaRG (AID 2283490)
Method in brief: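 HepaRG, 48 h exposure, 8-pt half-log series from 100 uM, 0.5% DMSO vehicle; EGR1 transcript by TaqMan qRT-PCR (Fluidigm array), housekeeping-normalized; bidirectional fit relative to DMSO baseline.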

[11] = read-out: Ezrin (EZR), EZR (gene 7430); assay: LTEA_HepaRG_EZR: Life Technologies and Expression Analysis (LTEA) Assay for Ezrin (EZR) using HepaRG (AID 2283491)
Method in brief: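 Differentiated human HepaRG cells, 48 h after plating, were exposed in serum-free induction medium for 48 hours to eight half-log concentrations up to 100 uM in 0.5% DMSO. EZR mRNA was measured by TaqMan qRT-PCR, normalized to ACTB, GAPDH and POLR2A, and fitted bidirectionally against DMSO.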

[12] = read-out: Cytochrome P450 3A7 (Homo sapiens) (UniProt P24462); assay: LTEA_HepaRG_CYP3A7: Life Technologies and Expression Analysis (LTEA) Assay for CYP3A7 using HepaRG (AID 2283492)
Method in brief: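 Human HepaRG liver cells, 48 h post-plating, switched to serum-free induction medium and exposed in duplicate for 48 h. Dosing: 100 uM top, half-log dilutions, 8 points, 0.5% DMSO vehicle. Read-out: CYP3A7 mRNA, gain or loss fitted against DMSO baseline.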

[13] = read-out: Cytochrome P450 2C19 (Homo sapiens) (UniProt P33261); assay: LTEA_HepaRG_CYP2C19: Life Technologies and Expression Analysis (LTEA) Assay for CYP2C19 using HepaRG (AID 2283482)
Method in brief: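 Transcript levels of CYP2C19 were quantified by qRT-PCR after HepaRG cells were treated for 48 hours with test chemicals up to 100 uM (eight half-log concentrations, 0.5% DMSO vehicle). Gain or loss of signal was fitted relative to DMSO.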

Measured: AC50

Sequence of Apoptosis regulator Bcl-2 (Homo sapiens) (P10415 whole entry, looked up): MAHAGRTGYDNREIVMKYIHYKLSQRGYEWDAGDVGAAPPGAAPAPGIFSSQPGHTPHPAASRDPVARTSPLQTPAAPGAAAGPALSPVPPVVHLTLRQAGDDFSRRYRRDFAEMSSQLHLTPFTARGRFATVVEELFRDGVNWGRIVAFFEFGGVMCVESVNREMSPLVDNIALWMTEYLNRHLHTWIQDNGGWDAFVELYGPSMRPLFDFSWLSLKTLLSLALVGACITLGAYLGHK
Sequence of Caspase-3 (Homo sapiens) (P42574 whole entry, looked up): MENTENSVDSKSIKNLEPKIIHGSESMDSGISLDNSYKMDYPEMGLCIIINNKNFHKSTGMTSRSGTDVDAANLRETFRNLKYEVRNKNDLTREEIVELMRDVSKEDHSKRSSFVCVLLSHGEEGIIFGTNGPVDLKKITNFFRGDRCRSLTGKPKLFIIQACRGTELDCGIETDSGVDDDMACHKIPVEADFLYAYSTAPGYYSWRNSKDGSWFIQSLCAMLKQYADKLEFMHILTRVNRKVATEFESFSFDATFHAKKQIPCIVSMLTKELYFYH
Sequence of Cytochrome P450 3A4 (Homo sapiens) (P08684 whole entry, looked up): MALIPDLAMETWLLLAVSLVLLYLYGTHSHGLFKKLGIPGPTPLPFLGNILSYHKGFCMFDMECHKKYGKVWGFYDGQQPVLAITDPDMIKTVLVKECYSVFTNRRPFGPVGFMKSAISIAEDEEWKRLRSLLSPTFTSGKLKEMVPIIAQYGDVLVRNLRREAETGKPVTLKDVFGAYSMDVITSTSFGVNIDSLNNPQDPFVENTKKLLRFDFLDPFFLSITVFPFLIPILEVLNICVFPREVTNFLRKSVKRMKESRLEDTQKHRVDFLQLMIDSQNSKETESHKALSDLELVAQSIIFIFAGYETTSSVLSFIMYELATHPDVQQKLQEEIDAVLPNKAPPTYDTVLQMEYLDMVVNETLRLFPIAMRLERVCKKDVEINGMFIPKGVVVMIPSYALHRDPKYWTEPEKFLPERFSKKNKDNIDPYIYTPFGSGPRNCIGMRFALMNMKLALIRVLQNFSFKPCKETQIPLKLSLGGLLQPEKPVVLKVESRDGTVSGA
Sequence of Cytochrome P450 3A7 (Homo sapiens) (P24462 whole entry, looked up): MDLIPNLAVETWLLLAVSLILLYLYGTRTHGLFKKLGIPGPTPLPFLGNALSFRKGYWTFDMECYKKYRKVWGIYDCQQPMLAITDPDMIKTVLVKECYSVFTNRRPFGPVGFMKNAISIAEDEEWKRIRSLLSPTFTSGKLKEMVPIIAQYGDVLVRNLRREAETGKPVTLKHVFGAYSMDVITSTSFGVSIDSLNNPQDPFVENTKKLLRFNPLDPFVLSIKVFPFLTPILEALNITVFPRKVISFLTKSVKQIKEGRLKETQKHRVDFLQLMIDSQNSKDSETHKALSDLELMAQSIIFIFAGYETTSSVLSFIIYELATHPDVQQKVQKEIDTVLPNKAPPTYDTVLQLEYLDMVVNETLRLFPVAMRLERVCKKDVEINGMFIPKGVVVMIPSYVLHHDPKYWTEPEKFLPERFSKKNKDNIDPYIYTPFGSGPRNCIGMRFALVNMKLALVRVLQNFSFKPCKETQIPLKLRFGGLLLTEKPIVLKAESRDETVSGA
Sequence of Cytochrome P450 2C19 (Homo sapiens) (P33261 whole entry, looked up): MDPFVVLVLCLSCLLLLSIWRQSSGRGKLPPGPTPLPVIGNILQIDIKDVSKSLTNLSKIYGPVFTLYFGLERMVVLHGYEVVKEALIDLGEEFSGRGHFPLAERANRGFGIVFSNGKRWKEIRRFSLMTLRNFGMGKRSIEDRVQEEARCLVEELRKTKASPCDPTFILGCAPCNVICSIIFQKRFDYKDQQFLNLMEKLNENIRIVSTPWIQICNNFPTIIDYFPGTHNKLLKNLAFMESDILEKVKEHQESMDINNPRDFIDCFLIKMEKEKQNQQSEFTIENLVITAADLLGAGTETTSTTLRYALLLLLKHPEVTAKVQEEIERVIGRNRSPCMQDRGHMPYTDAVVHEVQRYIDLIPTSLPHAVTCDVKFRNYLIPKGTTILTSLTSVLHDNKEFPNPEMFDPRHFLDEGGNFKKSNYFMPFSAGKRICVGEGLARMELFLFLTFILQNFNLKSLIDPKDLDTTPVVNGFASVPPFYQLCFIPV

CCn1nc(C)c2c1C(=O)NCC(c1ccc(O)cc1)=N2
inactive: BCL2L11 (gene 10018) | [1] | [2] | [3] | Caspase-3 (Homo sapiens) | [4] | [5] | CYP2C8 (gene 1558) | CYP2C9 (gene 1559) | CYP2E1 (gene 1571) | [8] | [9] | [10] | [11]
active: [6] 32.9 µM | CYP4A11 (gene 1579) 27.9 µM | [7] 29.9 µM | [12] 34.1 µM

CNC(C)=O
inactive: BCL2L11 (gene 10018) | [1] | [2] | [3] | Caspase-3 (Homo sapiens) | [4] | [5] | [6] | CYP2C8 (gene 1558) | CYP2C9 (gene 1559) | CYP2E1 (gene 1571) | CYP4A11 (gene 1579) | [7] | [8] | [9] | [10] | [11] | [12]

NC(=O)N1c2ccccc2C=Cc2ccccc21
inactive: BCL2L11 (gene 10018) | [1] | [2] | [3] | Caspase-3 (Homo sapiens) | [4] | [5] | CYP2C8 (gene 1558) | CYP2C9 (gene 1559) | CYP4A11 (gene 1579) | [8] | [9] | [11]
active: [6] 5.83 µM | [13] 15.9 µM | CYP2E1 (gene 1571) 41.8 µM

CCCCCCCC1CCC(=O)O1 (stereo unspecified)
inactive: BCL2L11 (gene 10018) | [1] | [2] | [3] | Caspase-3 (Homo sapiens) | [5] | [8] | [9] | [11]
